The list is not random: actives were taken first. Their share in the collection is about 2%.
PKD1 kinase inh = inhibitors of human PKD1 kinase, biochemical, fluorescence polarization; Serine/threonine-protein kinase D1 (Homo sapiens), Q15139; PKD1 kinase fluorescence polarization assay; inhibition, % (concentration not given with the values); 200,000 compounds, 0.056% hits; AID 797, 2007; in the data active = inhibition above about 50%
Wee1 degr inh = Wee1 degradation inhibitors, primary screen, cell-based, HeLa, Wee1K328M-luciferase, luminescence | 220,000 compounds, 1.2% hits | Wee1-like protein kinase (Homo sapiens), P30291 | reporter increase, % at 5 µM | HeLa Luc-Wee1K328M stability; 100% = proteasome inhibitor MG132 effect | AID 1321, 2008;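 active = activation above the mean of all tested compounds plus 3 SD, set per screening run, cut at about 8.8% in these data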;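 note: cells exposed to compound for 20 h before luminescence read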
Target sequence (P30291 whole entry K328M): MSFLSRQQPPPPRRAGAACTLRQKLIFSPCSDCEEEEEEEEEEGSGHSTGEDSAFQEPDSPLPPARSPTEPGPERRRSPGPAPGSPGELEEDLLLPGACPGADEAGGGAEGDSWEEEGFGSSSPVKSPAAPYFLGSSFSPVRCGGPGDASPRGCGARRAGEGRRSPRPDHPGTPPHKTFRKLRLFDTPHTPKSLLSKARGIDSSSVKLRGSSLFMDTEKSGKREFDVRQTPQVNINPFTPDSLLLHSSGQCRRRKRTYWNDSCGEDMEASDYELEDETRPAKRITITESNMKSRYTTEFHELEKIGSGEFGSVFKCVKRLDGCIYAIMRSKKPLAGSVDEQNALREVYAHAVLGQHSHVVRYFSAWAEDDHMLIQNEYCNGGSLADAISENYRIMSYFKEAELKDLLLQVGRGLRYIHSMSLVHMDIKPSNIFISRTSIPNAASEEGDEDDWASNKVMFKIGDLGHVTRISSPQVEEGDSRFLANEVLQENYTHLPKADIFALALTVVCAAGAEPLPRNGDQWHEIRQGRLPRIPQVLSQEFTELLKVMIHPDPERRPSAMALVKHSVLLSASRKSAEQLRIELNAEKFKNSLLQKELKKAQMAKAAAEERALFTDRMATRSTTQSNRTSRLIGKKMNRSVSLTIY
HMGR II inh = inhibitors of E. faecalis class II HMGR, primary screen, biochemical, Enterococcus faecalis; HMG-CoA reductase (Enterococcus faecalis, mvaE); purified E. faecalis HMGR, NADPH absorbance 340 nm kinetic; inhibition, % at 10 µM; 190,000 compounds, 0.41% hits; AID 1066, 2008;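 active = inhibition above a set limit, the median over all tested compounds plus 3 SD, cut at about 9.5% in these data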;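 note: enzyme runs in reverse so mevalonate oxidation gives rising NADPH absorbance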
Arbovirus inh = antivirals against arbovirus infection, primary screen, cell-based, full library, 10K replicate subset; arbovirus infection cell-based antiviral screen; inhibition, % at 10 µM; 200,000 compounds, 0.37% hits; AID 1251, 2008; in the data active = inhibition above about 30%
Hsp70 act = Hsp70 transcriptional activators, primary screen, cell-based, HeLa, Hsp70 promoter luciferase, luminescence, 10 µM; 200,000 compounds, 0.04% hits; HeLa Hsp70 promoter luciferase reporter; scaled: vehicle 0, proteasome-inhibitor control 100%; activation, % at 10 µM; AID 1203, 2008;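 active = activation above the mean across all tested compounds plus 3 SD, cutoff set per campaign, cut at about 5.5% in these data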
A number is an active result.

`O=[N+]([O-])c1ccc(-n2cccc2/C=N/Nc2nc(N3CCCCC3)nc(N3CCCCC3)n2)cc1` gave PKD1 kinase inh inactive, Wee1 degr inh 11, HMGR II inh inactive, Arbovirus inh inactive and Hsp70 act inactive.
Screening O=[n+]1cc(-c2ccccc2)n([O-])c2c1CCC2 returned PKD1 kinase inh inactive, Wee1 degr inh 9.7, HMGR II inh inactive, Arbovirus inh inactive and Hsp70 act inactive.
CSc1ccc(CN2CCN(Cc3ccccc3)C(CCO)C2)cc1 (configuration not stated) was read as PKD1 kinase inh inactive, Wee1 degr inh inactive, HMGR II inh 10.9, Arbovirus inh inactive and Hsp70 act inactive.
Screening CCCOC(=O)c1c(NC(=O)CCCn2nc([N+](=O)[O-])cc2C)sc(C(=O)OC)c1C returned PKD1 kinase inh inactive, Wee1 degr inh inactive, HMGR II inh inactive, Arbovirus inh inactive and Hsp70 act inactive.
Cc1cccc(S(=O)(=O)Nc2ccc(-c3cn4ccccc4n3)cc2)c1 was read as PKD1 kinase inh inactive, Wee1 degr inh inactive, HMGR II inh 14.1, Arbovirus inh inactive and Hsp70 act inactive.
Screening CCOc1cc(/C=N\NC(=O)OC)ccc1OC(=O)c1ccco1 returned PKD1 kinase inh inactive, Wee1 degr inh inactive, HMGR II inh inactive, Arbovirus inh inactive and Hsp70 act inactive.
For O=C(NNC(=S)Nc1cccc(C(F)(F)F)c1)c1cccc(Cl)c1 the results were PKD1 kinase inh inactive, Wee1 degr inh inactive, HMGR II inh inactive, Arbovirus inh inactive and Hsp70 act inactive.
For Brc1ccc(-c2nnc(-c3cccc(Br)c3)o2)cc1 the results were PKD1 kinase inh inactive, Wee1 degr inh 10.4, HMGR II inh inactive, Arbovirus inh inactive and Hsp70 act inactive.
Screening COc1ccc(N(CC2CO2)S(=O)(=O)c2ccccc2)cc1 (configuration not stated) returned PKD1 kinase inh inactive, Wee1 degr inh inactive, HMGR II inh inactive, Arbovirus inh inactive and Hsp70 act inactive.
Screening Cc1ccc(Nc2cc(-c3ccccc3)nc3ncnn23)cc1 returned Wee1 degr inh inactive.
Screening CN(CCC(=O)Nc1ccc2c(c1)OCO2)Cc1ccccc1 returned PKD1 kinase inh inactive, Wee1 degr inh 10, HMGR II inh inactive, Arbovirus inh inactive and Hsp70 act inactive.
For O=C(CSCc1ccccc1)Nc1cccc(C(=O)Nc2ccccc2C(=O)O)c1 the results were PKD1 kinase inh inactive, Wee1 degr inh inactive, HMGR II inh inactive, Arbovirus inh 31 and Hsp70 act inactive.
Screening CC(=O)Oc1ccc2c(=O)c(-c3nc4ccccc4s3)coc2c1 returned PKD1 kinase inh inactive, Wee1 degr inh 9.1, HMGR II inh inactive, Arbovirus inh inactive and Hsp70 act inactive.
Cc1nn(-c2ccc(F)cc2)c(N)c1C1(O)C(=O)Nc2ccccc21 (configuration not stated) was read as PKD1 kinase inh inactive, Wee1 degr inh inactive, HMGR II inh inactive, Arbovirus inh inactive and Hsp70 act inactive.
`NCCOc1ccccc1-c1ccccc1` gave PKD1 kinase inh inactive, Wee1 degr inh inactive, HMGR II inh inactive, Arbovirus inh inactive and Hsp70 act inactive.
`COc1ccc(C2=CC(c3ccc(C)cc3)n3nnnc3N2)cc1` (configuration not stated) gave PKD1 kinase inh inactive, Wee1 degr inh inactive, HMGR II inh inactive, Arbovirus inh 38 and Hsp70 act inactive.
Screening O=C1N(Cc2cccc(Cl)c2)C[C@@H]2C[C@@H](c3ccccn3)N3CCC[C@@]123 returned PKD1 kinase inh inactive, Wee1 degr inh 9.4, HMGR II inh inactive, Arbovirus inh inactive and Hsp70 act inactive.
For Cc1ccc(Cn2nc(C)c3cc(C(=O)OCC(N)=O)sc32)cc1 the results were PKD1 kinase inh inactive, Wee1 degr inh 9.8, HMGR II inh inactive, Arbovirus inh inactive and Hsp70 act inactive.
`COC(=O)CNC(=O)CCc1nnc(C2(c3ccc(Cl)cc3)CCC2)o1` gave PKD1 kinase inh inactive, Wee1 degr inh inactive, HMGR II inh inactive, Arbovirus inh inactive and Hsp70 act inactive.
Screening CCN(CC)S(=O)(=O)c1ccc(N2CCOCC2)c(NC(=O)c2cccc3ccccc23)c1 returned PKD1 kinase inh inactive, Wee1 degr inh inactive, HMGR II inh inactive, Arbovirus inh inactive and Hsp70 act inactive.
Screening Oc1ccc(Br)cc1-c1nc2cnccn2c1NC1CCCCC1 returned PKD1 kinase inh inactive, Wee1 degr inh inactive, HMGR II inh inactive, Arbovirus inh inactive and Hsp70 act inactive.
Screening O=C1CCC/C(=N/NC(=O)c2sc3ccccc3c2Cl)C1 returned Wee1 degr inh inactive.
Screening CCc1ccc(C(=O)NCc2ccc(Cl)cc2)cc1 returned PKD1 kinase inh inactive, Wee1 degr inh inactive, HMGR II inh inactive, Arbovirus inh inactive and Hsp70 act inactive.
Screening Oc1ccc(Br)cc1-c1cc(-c2ccccc2)n[nH]1 returned PKD1 kinase inh inactive, Wee1 degr inh inactive, HMGR II inh inactive, Arbovirus inh 36 and Hsp70 act inactive.
For Cc1c(C(=O)/C=C/N(C)C)nnn1-c1ccc(F)c(Cl)c1 the results were Wee1 degr inh 10.0.
`CCOC(=O)C1=C(C)NC(=O)NC1C1CC=CCC1` (configuration not stated) gave PKD1 kinase inh inactive, Wee1 degr inh inactive, HMGR II inh inactive, Arbovirus inh inactive and Hsp70 act inactive.
`CN(Cc1cccc(C(F)(F)F)c1)Cc1nc(-c2cnccn2)no1` gave PKD1 kinase inh inactive, Wee1 degr inh inactive, HMGR II inh inactive, Arbovirus inh inactive and Hsp70 act inactive.
For CCOC(=O)c1nnn(-c2nonc2N)c1-c1ccc(Br)cc1 the results were PKD1 kinase inh inactive, Wee1 degr inh 9.5, HMGR II inh inactive, Arbovirus inh inactive and Hsp70 act inactive.
`O=C(O)CCNC(=O)CCCn1nnc2ccccc2c1=O` gave Wee1 degr inh 9.5.
Screening O=C(Nc1ccccc1CC[N+](=O)[O-])N1CCN(c2ccccc2)CC1 returned PKD1 kinase inh inactive, Wee1 degr inh inactive, HMGR II inh inactive, Arbovirus inh inactive and Hsp70 act inactive.
`CSc1cccc(CN2CCN(Cc3ccccc3)C(CCO)C2)c1` (configuration not stated) gave PKD1 kinase inh inactive, Wee1 degr inh inactive, HMGR II inh inactive, Arbovirus inh inactive and Hsp70 act inactive.
Screening CCOc1ccccc1NC(=O)Nc1ccc(CC#N)cc1 returned Wee1 degr inh 10.3.
Screening Cc1cc(=S)c2cccc(C)c2[nH]1 returned PKD1 kinase inh inactive, Wee1 degr inh inactive, HMGR II inh inactive, Arbovirus inh inactive and Hsp70 act inactive.
Screening O=C(O)CSc1cc(C(=O)c2ccccc2O)cn2c(=O)c3c(-c4ccccc4)csc3nc12 returned PKD1 kinase inh inactive, Wee1 degr inh inactive, HMGR II inh inactive, Arbovirus inh 69.7 and Hsp70 act inactive.
COc1cc(OC)c2c(c1O)OC(c1ccccc1)CC2=O (configuration not stated) was read as PKD1 kinase inh inactive, Wee1 degr inh inactive, HMGR II inh inactive, Arbovirus inh inactive and Hsp70 act inactive.
CCc1c(-c2ccccc2)[n+](=O)c2c(n1[O-])CCC2 was read as Wee1 degr inh inactive.

Screening results: PubChem, several laboratories
